Calls of active or inactive are those of the source.
Key:
[1] = compounds binding Alexa647 anti-His antibody – biochemical, small-molecule microarray, 635 nm fluorescence, artefact control for SMM control protein annotation, primary screen (AID 1128); details: higher = more signal;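 also: score merges feature fluorescence with signal-to-noise for each printed compound spot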
[2] = tested on: Human papillomavirus type 1a E7 protein (residues 1-88); experiment: HPV1a E7 small-molecule binders, primary screen, biochemical, small-molecule microarray, residues 1-88, 635 nm (AID 1129); details: small-molecule microarray binding, fluorescence 635 nm; higher = more signal
[3] = target: Focal adhesion kinase 1 (Homo sapiens) (UniProt Q05397); experiment: PTK2 protein binding on printed compound slides – biochemical, small-molecule microarray, 635/667 nm fluorescence, BSA, DTT, primary screen (AID 1130); details: 635 nm fluorescence, higher = more signal;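 also: composite of spot emission at 667 nm and signal to noise over triplicate slides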
Chain of Focal adhesion kinase 1 (Homo sapiens) (Q05397 whole entry, looked up): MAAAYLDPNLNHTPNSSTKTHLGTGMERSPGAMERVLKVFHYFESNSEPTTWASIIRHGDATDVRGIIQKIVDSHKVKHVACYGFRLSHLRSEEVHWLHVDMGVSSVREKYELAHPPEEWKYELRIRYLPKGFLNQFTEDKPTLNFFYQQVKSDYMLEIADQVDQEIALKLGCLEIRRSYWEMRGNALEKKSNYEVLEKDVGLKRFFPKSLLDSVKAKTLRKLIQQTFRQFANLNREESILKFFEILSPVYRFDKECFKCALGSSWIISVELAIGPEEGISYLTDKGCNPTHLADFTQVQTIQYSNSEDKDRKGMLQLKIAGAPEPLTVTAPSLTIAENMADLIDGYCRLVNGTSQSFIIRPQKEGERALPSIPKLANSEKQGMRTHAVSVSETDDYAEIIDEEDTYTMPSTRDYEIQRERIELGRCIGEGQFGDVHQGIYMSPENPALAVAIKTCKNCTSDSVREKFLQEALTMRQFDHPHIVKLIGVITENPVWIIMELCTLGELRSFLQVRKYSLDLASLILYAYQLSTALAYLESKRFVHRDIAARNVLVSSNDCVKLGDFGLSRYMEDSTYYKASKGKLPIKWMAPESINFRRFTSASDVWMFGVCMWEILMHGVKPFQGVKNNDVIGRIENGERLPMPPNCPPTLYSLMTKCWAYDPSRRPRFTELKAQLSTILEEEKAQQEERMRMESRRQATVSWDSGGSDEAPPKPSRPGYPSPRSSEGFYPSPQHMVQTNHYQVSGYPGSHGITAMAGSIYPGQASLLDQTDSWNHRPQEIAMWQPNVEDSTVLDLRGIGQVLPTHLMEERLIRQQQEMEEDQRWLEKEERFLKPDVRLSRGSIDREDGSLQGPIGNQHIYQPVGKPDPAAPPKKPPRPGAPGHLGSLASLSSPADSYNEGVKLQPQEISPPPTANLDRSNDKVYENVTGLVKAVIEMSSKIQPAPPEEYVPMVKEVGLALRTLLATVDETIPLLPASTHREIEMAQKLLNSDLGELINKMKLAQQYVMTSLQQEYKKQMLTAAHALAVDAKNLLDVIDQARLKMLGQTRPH

[4] = tested on: Fibrinogen (Alexa647-labelled); experiment: Alexa647-fibrinogen binding to printed small molecules – biochemical, small-molecule microarray, 635/667 nm fluorescence, artefact control for SMM control-protein annotation, profiling panel (AID 1131); details: fibrinogen-A647 binding fluorescence, higher = more signal;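 also: z-score merges 667 nm fluorescence with per-spot signal-to-noise over triplicate slides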
[5] = target: Follistatin (Homo sapiens) (UniProt P19883); experiment: FST protein binding to printed compounds – biochemical, small-molecule microarray, 635/667 nm fluorescence, primary screen (AID 1132); details: 635 nm fluorescence, higher = more signal
Chain of Follistatin (Homo sapiens) (P19883 whole entry, looked up): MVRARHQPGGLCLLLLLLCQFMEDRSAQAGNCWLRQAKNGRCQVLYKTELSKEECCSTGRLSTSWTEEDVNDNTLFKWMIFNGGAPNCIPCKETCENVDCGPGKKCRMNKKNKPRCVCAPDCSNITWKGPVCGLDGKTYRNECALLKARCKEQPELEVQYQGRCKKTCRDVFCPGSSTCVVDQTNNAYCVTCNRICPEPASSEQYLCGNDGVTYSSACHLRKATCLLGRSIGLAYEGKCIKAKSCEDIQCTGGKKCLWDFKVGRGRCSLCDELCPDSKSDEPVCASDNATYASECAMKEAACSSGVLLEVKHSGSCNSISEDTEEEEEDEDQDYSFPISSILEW

[6] = target: Fibroblast growth factor 2 (Homo sapiens) (UniProt P09038); experiment: basic fibroblast growth factor binding to printed compounds – biochemical, small-molecule microarray, 635/667 nm fluorescence, primary screen (AID 1133); details: FGF2, fluorescence 635/667, higher = more signal
Chain of Fibroblast growth factor 2 (Homo sapiens) (P09038 whole entry, looked up): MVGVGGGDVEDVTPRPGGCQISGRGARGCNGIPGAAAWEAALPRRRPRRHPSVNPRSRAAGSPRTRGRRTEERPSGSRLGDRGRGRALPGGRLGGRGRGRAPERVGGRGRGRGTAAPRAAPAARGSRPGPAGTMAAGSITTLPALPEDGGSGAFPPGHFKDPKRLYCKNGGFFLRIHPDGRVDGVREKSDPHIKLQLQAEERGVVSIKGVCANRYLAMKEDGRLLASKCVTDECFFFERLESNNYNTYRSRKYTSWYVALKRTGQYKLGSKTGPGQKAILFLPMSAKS

[7] = JC-1 mitochondrial potential readout, lung cancer cells – cell-based, A549, JC-1 fluorescence, basal, 24 h, 100 nL, profiling panel (AID 1138); details: higher = more signal;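 also: A549 lung adenocarcinoma cells under basal conditions with no added stimulus; test concentration not given here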
[8] = tested on: Lefty1; experiment: Lefty1 protein binding to printed compounds – biochemical, small-molecule microarray, 635/667 nm fluorescence, primary screen (AID 1139); details: fluorescence 635/667, higher = more signal
[9] = tested on: wheat germ agglutinin (Triticum aestivum), Alexa647-labelled; experiment: Alexa647-WGA lectin binding to printed small molecules – biochemical, small-molecule microarray, 635/667 nm fluorescence, artefact control for SMM control-protein annotation, profiling panel (AID 1140); details: WGA-A647 binding, 635 nm fluorescence, higher = more signal;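 also: score merges 667 nm feature emission with signal to noise over triplicate slides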
[10] = target: Luciferin 4-monooxygenase (Photinus pyralis) (UniProt P08659); experiment: inhibition of purified Photinus pyralis luciferase – biochemical, luminescence, purified enzyme, 2006 set, primary screen (AID 1141); details: purified firefly luciferase, SteadyGlo luminescence, 30 min; higher = more signal, called active from +8 up or from −8 down;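 also: cell-free assay with purified firefly luciferase at 100 ng per well in PBS; test concentration not given here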
Chain of Luciferin 4-monooxygenase (Photinus pyralis) (P08659 whole entry, looked up): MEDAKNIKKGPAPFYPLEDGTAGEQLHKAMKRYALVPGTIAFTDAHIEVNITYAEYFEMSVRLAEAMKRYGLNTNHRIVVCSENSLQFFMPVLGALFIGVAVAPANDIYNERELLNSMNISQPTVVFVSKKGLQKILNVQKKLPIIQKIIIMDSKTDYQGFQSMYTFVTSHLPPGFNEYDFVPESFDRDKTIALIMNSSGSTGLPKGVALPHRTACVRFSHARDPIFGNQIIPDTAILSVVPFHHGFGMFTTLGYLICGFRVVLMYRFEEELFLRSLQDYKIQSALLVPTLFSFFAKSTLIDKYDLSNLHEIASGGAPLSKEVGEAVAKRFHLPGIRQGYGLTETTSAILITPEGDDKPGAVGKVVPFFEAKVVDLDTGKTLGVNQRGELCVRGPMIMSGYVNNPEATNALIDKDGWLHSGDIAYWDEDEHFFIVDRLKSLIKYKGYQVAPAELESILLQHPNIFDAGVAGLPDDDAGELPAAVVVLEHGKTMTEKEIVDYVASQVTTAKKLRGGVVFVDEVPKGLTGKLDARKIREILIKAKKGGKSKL

SMILES | composite z-score [1] | composite z-score [2] | composite z-score [3] | composite z-score [4] | composite z-score [5] | composite z-score [6] | z-score [7] | composite z-score [8] | composite z-score [9] | z-score [10]
CC(CCN1CCc2nc(-c3ccccc3)c(-c3ccccc3)cc2C1)=NO[C@H](C)c1cn([C@@H]2COC[C@H]2O)nn1 | 0.124 | 0.915 | 0.0127 | 0.717 | 0.438 | 0.0208 | 1.17 | 0.712 | 0.224 | -0.475 (inactive)
CC[C@@H](c1ccccc1)n1c(=O)n2n(c1=O)[C@H]1[C@H](O)[C@@H]3O[C@@H]3C(=NOCC(C)C)[C@H]1CC2 | 0.356 | 0.0566 | -0.267 | -0.203 | 0.38 | 0.0571 | -0.492 | 0.542 | -0.0401 | 0.292 (inactive)
CC(C)CON=C1C[C@@H](O)[C@@H](O)[C@@H]2[C@@H]3C(=O)N(C[C@@H]4CCCO4)C(=O)[C@@H]3CC[C@H]12 | 0.361 | 0.625 | 0.0201 | 0.286 | 0.268 | 0.911 | -0.786 | 0.541 | 0.0098 | 1.01 (inactive)
CCOC(=O)NN=C1C[C@@H](O)[C@@H](O)[C@@H]2[C@@H]3C(=O)N(C[C@@H]4CCCO4)C(=O)[C@@H]3CC[C@@H]12 | 0.193 | 0.329 | 0.295 | 0.216 | 0.306 | 0.436 | 0.39 | 0.344 | 0.386 | -0.439 (inactive)
O=C1[C@H]2[C@H]3[C@H](O)[C@H](O)CC(=NOC[C@@H](O)COCc4ccco4)[C@H]3CC[C@H]2C(=O)N1C1CCCCC1 | -0.0844 | -0.476 | -0.329 | -1.02 | 1.21 | 1.07 | -0.948 | 1.3 | -1.22 | 0.822 (inactive)
CN(C)c1ccc(C(O)C2C=CC3C(=O)N(c4ccccc4)C(=O)C3N2Nc2ccccc2F)cc1 (stereo not given) | 1.68 | 1.24 | 0.0651 | 0.793 | 0.404 | -0.872 | -1.06 | 0.0136 | 0.792 | -0.484 (inactive)
CC(C)[Si]1(C(C)C)O[C@@H](c2ccccc2)c2cc(C3CC3)nc(-c3ccccc3)c21 | -0.829 | -0.466 | -0.925 | 0.412 | -0.165 | -0.246 | -0.271 | -0.198 | 0.105 | -0.471 (inactive)
CN1C(=O)C2C(C1=O)C1C=C(CCCO)C2C(c2ccc(CN3CCCC3)cc2)N1C (stereo not given) | -0.0122 | -0.329 | 0.0551 | -1.58 | -0.227 | -0.052 | -1.01 | -0.0306 | -0.236 | 0.53 (inactive)
CC(C)=CCCC(C)=CCON=C1[C@H]2CCn3c(=O)n(C)c(=O)n3[C@H]2[C@H](O)[C@@H]2O[C@H]12 | 0.957 | 0.968 | -0.236 | 0.674 | 0.865 | 0.896 | 0.637 | 1.37 | 0.115 | -0.284 (inactive)
CC(CCN1CCc2nc(-c3ccccc3)c(-c3ccccc3)cc2C1)=NO[C@@H](C)c1cn([C@H](CO)Cc2ccccc2)nn1 | -0.0253 | 0.219 | 0.0807 | 0.929 | 0.408 | 0.453 | 1.22 | 0.342 | 0.706 | -1.77 (inactive)
C=CC[C@@H]1C=C[C@H](ON=C2c3cc(OC)ccc3O[C@H](c3cccc(OC)c3)[C@H]2O)[C@@H](CO)O1 | -0.738 | -0.133 | 0.374 | 0.352 | -0.0389 | 0.369 | -0.102 | 0.873 | 0.499 | -0.101 (inactive)
COCCOC(=O)N1C(=O)[C@@]2(c3cc(C#CC4(O)CCCCCC4)ccc31)[C@H](C(=O)N1CCN(c3ncccn3)CC1)[C@H]1C(=O)O[C@H](c3ccccc3)[C@H](c3ccccc3)N1[C@@H]2c1ccc(OCCO)cc1 | 2.08 | 1.2 | 0.289 | 0.889 | 1.29 | 1.35 | -1.34 | 0.637 | 1.09 | -2.19 (inactive)
Cc1ccc(S[C@]2(C(=O)NCC(F)(F)F)CC(=O)N(Cc3ccccc3Cl)[C@@H]2c2ccc(CO)cc2I)cc1 | -1.18 | -0.0053 | 0.395 | -0.563 | -0.253 | -0.624 | 1.14 | -0.558 | 1.13 | -0.289 (inactive)
COC(=O)[C@H]1COC(c2ccc(OCCCO)cc2)=N1 | -0.748 | -0.877 | -0.57 | -4.27 | 0.267 | 1.14 | -0.765 | -0.878 | 0.177 | -21.6 (active)
N#Cc1ccc(NN2C(C(O)c3cc(C(F)(F)F)cc(C(F)(F)F)c3)C=CC3C(=O)N(c4ccccc4)C(=O)C32)cc1 (stereo not given) | 0.94 | 1.17 | 0.756 | 0.932 | 1.11 | -0.477 | 0.277 | 0.265 | 1.16 | -0.514 (inactive)
CCOC(=O)CCN1C(=O)[C@H]2[C@H]3[C@H](O)[C@H](O)CC(=O)[C@H]3CC[C@H]2C1=O | 0.683 | 0.676 | -0.186 | 0.29 | 0.369 | 0.364 | -0.648 | 0.413 | 0.125 | 0.524 (inactive)
